Measured values: ChEMBL document CHEMBL1961873, “Compounds: GSK PKIS; Assays: Nanosyn kinase panel” (2012)

Each molecule was assayed on Mast/stem cell growth factor receptor Kit (Homo sapiens), P10721 [V560G]. Settings: at 1 µM.
Mast/stem cell growth factor receptor Kit (Homo sapiens), P10721 [V560G], sequence (P10721 whole entry V560G): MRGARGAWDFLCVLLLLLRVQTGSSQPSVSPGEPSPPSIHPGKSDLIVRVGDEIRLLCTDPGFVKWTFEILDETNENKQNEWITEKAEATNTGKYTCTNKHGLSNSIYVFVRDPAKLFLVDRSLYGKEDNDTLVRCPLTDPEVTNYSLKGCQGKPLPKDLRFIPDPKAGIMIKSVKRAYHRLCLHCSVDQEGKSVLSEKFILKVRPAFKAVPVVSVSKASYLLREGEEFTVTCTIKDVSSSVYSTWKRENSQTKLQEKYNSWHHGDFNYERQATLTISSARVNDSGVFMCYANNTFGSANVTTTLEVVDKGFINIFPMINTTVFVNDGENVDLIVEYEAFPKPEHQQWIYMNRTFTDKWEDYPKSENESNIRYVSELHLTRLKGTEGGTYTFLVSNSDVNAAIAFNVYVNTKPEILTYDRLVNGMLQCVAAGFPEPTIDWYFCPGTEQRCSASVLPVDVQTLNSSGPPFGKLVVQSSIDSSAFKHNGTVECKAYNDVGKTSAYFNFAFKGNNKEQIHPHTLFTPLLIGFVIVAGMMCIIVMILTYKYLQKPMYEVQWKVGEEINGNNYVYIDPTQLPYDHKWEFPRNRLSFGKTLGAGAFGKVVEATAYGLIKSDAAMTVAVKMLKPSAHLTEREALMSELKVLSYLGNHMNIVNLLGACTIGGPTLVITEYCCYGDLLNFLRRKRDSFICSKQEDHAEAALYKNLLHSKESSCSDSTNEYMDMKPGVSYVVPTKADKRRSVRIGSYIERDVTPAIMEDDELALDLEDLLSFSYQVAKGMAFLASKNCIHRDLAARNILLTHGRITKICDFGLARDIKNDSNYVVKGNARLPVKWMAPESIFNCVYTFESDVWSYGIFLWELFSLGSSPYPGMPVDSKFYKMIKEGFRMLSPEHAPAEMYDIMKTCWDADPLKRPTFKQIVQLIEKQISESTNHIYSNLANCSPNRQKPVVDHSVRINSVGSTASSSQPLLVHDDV
For `COc1cccc(-n2ncc3c(N/N=C/c4ccc(C)cc4)ncnc32)c1`, the inhibition was -2.13%.
Work on `COc1cc2ncnc(Nc3ccc4c(cnn4Cc4ccccc4)c3)c2cc1OC` yielded an inhibition of 2.41%.
Molecule `Cc1ccc(NC(=O)CC2CC2)cc1-c1ccc(C(=O)NCC2CC2)cc1` has an inhibition of 2.75%.
With `COc1ccc2ncnc(Nc3ccc(OCc4ccccc4)cc3)c2c1` the inhibition was 0.69%.
With `Nc1nccc(-c2c(-c3ccc(F)cc3)ncn2CCCN2CCOCC2)n1` the inhibition was 1.5%.
`CN(C)C(=O)O[C@@H]1CN[C@@H](C#Cc2cc3ncnc(Nc4ccc(OCc5cccc(F)c5)c(Cl)c4)c3s2)C1` was tested, and the inhibition was 4.14%.
Work on `Cc1cc(O)cc(C)c1/C=C/c1cncc(C(=O)N(C)C)c1` yielded an inhibition of 4.85%.
Work on `Cc1cc(-c2ccccn2)cc(C)c1/C=C/c1cncc(-c2nn[nH]n2)c1` yielded an inhibition of -1.86%.
Molecule `CN(C)C(=O)O[C@H]1CN[C@H](C#Cc2cc3ncnc(Nc4ccc(OCc5cccc(F)c5)c(Cl)c4)c3s2)C1` has an inhibition of 2.8%.
Molecule `Oc1cccc(-c2nc(-c3ccccc3)[nH]c2-c2ccncc2)c1` has an inhibition of 3.96%.
`c1ccc(Cc2nc3ccc(Nc4ncnc5ccccc45)cc3[nH]2)cc1` was tested, and the inhibition was 5.96%.
Work on `CCn1c(-c2nonc2N)nc2ccc(F)cc21` yielded an inhibition of -0.91%.
In the case of `Cc1ccc2c(-c3ccnc(Nc4ccc5c(c4)OCCO5)n3)c(-c3ccc(C(F)(F)F)cc3)nn2n1`, the inhibition was 0.88%.
In the case of `N#Cc1c(NC(=O)c2ccccc2F)sc2c1CCCC2`, the inhibition was 2.89%.
`CCOc1nccc2c1nc(-c1nonc1N)n2CC` gave an inhibition of 7.59%.
In the case of `Nc1ccc(C#Cc2cncnc2Nc2ccc(OCc3cccc(F)c3)c(Cl)c2)cc1`, the inhibition was -1.6%.
In the case of `Cc1nc(-c2ccccc2)n2nc(NCCCN3CCOCC3)ncc12`, the inhibition was 0.39%.
In the case of `CN(c1ccc(NC(=O)Nc2ccc(OC(F)(F)F)cc2)cc1)c1ccnc(Nc2cccc(S(N)(=O)=O)c2)n1`, the inhibition was 93.4%.
With `COc1ccc(-c2nn3ncccc3c2-c2ccnc(Nc3cccc(C(F)(F)F)c3)n2)cc1` the inhibition was 7.05%.
`COC(=O)c1ccc2c(c1)C(=Cc1cc(Br)c(O)c(Br)c1)C(=O)N2` showed an inhibition of 0.2%.
In the case of `Cc1ccc2c(-c3ccnc(Nc4cccc(C(F)(F)F)c4)n3)c(-c3ccccc3)nn2n1`, the inhibition was 10.7%.
`NS(=O)(=O)c1ccc(Nc2cc(-c3cccc(O)c3)n[nH]2)cc1` gave an inhibition of 25.4%.
Molecule `COc1cc(/C=N/Nc2ncnc3c2cnn3C(C)C)ccc1O` has an inhibition of 7.86%.
In the case of `Cc1ccc2c(c1)/C(=N/Nc1ccc(S(N)(=O)=O)cc1)C(=O)N2`, the inhibition was 24.4%.
With `OCc1ccc(-c2nc(-c3ccccn3)c(-c3ccc4c(c3)OCO4)[nH]2)cc1` the inhibition was 2.83%.
Molecule `CC(C)c1ccc(Nc2nccc(-c3cnn4ncccc34)n2)cc1` has an inhibition of 64%.
`O=S(=O)(CCOCc1ccc(-c2ccc3ncnc(Nc4ccc(OCc5cccc(F)c5)c(Cl)c4)c3c2)o1)c1ccccc1` gave an inhibition of -2.4%.
`O=C1Nc2ccccc2/C1=C/Nc1ccc2[nH]c(=O)[nH]c2c1` gave an inhibition of 21.8%.
In the case of `CCCN1CCCC(c2ccc(Nc3nc(Nc4cc(F)ccc4C(N)=O)c4cc[nH]c4n3)c(OC)c2)C1` (stereo unspecified), the inhibition was -0.43%.
Work on `CN(C)c1cc2c(Nc3ccc4c(cnn4Cc4ccccc4)c3)ncnc2cn1` yielded an inhibition of 2.75%.
`CCS(=O)(=O)c1ccc(OC)c(Nc2nccc(N(C)c3ccc4c(C)n[nH]c4c3)n2)c1` showed an inhibition of 11.8%.
Molecule `CCn1c(-c2nonc2N)nc2c(C#CC(C)(C)O)nc(OCCNC)cc21` has an inhibition of 4.6%.
`COc1cc(Nc2nccc(-c3cnn4ncccc34)n2)cc(OC)c1` showed an inhibition of 92.5%.

Each molecule was assayed against Tyrosine-protein kinase Lck (Homo sapiens) (UniProt P06239). Settings: at 0.1 µM.
Tyrosine-protein kinase Lck (Homo sapiens), sequence (P06239 2-509 limits assumed): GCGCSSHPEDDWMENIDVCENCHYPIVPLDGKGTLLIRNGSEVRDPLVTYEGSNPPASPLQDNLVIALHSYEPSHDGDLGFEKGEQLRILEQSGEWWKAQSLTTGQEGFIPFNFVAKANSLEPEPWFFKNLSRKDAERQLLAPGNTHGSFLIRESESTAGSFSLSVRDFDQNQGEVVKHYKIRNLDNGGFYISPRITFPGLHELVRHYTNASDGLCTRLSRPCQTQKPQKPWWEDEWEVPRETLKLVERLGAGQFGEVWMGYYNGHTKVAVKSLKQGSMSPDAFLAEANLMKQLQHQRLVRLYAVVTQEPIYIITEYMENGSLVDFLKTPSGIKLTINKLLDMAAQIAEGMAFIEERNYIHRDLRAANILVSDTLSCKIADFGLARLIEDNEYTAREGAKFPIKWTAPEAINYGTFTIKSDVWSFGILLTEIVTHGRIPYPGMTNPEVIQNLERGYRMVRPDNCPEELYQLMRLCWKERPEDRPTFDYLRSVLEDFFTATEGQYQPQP
Molecule `COc1cccc(-n2ncc3c(N/N=C/c4ccc(C)cc4)ncnc32)c1` has an inhibition of 7.28%.
`COc1cc2ncnc(Nc3ccc4c(cnn4Cc4ccccc4)c3)c2cc1OC` gave an inhibition of 19.5%.
`Cc1ccc(NC(=O)CC2CC2)cc1-c1ccc(C(=O)NCC2CC2)cc1` gave an inhibition of 1.18%.
`COc1ccc2ncnc(Nc3ccc(OCc4ccccc4)cc3)c2c1` was tested, and the inhibition was 1.39%.
With `Nc1nccc(-c2c(-c3ccc(F)cc3)ncn2CCCN2CCOCC2)n1` the inhibition was 2.05%.
`CN(C)C(=O)O[C@@H]1CN[C@@H](C#Cc2cc3ncnc(Nc4ccc(OCc5cccc(F)c5)c(Cl)c4)c3s2)C1` gave an inhibition of 1.89%.
Molecule `Cc1cc(O)cc(C)c1/C=C/c1cncc(C(=O)N(C)C)c1` has an inhibition of 3.69%.
Work on `Cc1cc(-c2ccccn2)cc(C)c1/C=C/c1cncc(-c2nn[nH]n2)c1` yielded an inhibition of 4.47%.
Molecule `CN(C)C(=O)O[C@H]1CN[C@H](C#Cc2cc3ncnc(Nc4ccc(OCc5cccc(F)c5)c(Cl)c4)c3s2)C1` has an inhibition of 1.92%.
In the case of `Oc1cccc(-c2nc(-c3ccccc3)[nH]c2-c2ccncc2)c1`, the inhibition was 4.47%.
`c1ccc(Cc2nc3ccc(Nc4ncnc5ccccc45)cc3[nH]2)cc1` showed an inhibition of 2.08%.
Work on `CCn1c(-c2nonc2N)nc2ccc(F)cc21` yielded an inhibition of 2.91%.
With `Cc1ccc2c(-c3ccnc(Nc4ccc5c(c4)OCCO5)n3)c(-c3ccc(C(F)(F)F)cc3)nn2n1` the inhibition was 1.9%.
For `N#Cc1c(NC(=O)c2ccccc2F)sc2c1CCCC2`, the inhibition was 0.15%.
Molecule `CCOc1nccc2c1nc(-c1nonc1N)n2CC` has an inhibition of 1.92%.
`Nc1ccc(C#Cc2cncnc2Nc2ccc(OCc3cccc(F)c3)c(Cl)c2)cc1` gave an inhibition of 2.57%.
`Cc1nc(-c2ccccc2)n2nc(NCCCN3CCOCC3)ncc12` gave an inhibition of 2.08%.
With `CN(c1ccc(NC(=O)Nc2ccc(OC(F)(F)F)cc2)cc1)c1ccnc(Nc2cccc(S(N)(=O)=O)c2)n1` the inhibition was 33.7%.
Molecule `COc1ccc(-c2nn3ncccc3c2-c2ccnc(Nc3cccc(C(F)(F)F)c3)n2)cc1` has an inhibition of 3.91%.
With `COC(=O)c1ccc2c(c1)C(=Cc1cc(Br)c(O)c(Br)c1)C(=O)N2` the inhibition was 5.24%.
Work on `Cc1ccc2c(-c3ccnc(Nc4cccc(C(F)(F)F)c4)n3)c(-c3ccccc3)nn2n1` yielded an inhibition of 8.54%.
`NS(=O)(=O)c1ccc(Nc2cc(-c3cccc(O)c3)n[nH]2)cc1` was tested, and the inhibition was 1.64%.
`COc1cc(/C=N/Nc2ncnc3c2cnn3C(C)C)ccc1O` showed an inhibition of 16.7%.
`Cc1ccc2c(c1)/C(=N/Nc1ccc(S(N)(=O)=O)cc1)C(=O)N2` gave an inhibition of 1.15%.
For `OCc1ccc(-c2nc(-c3ccccn3)c(-c3ccc4c(c3)OCO4)[nH]2)cc1`, the inhibition was 4.57%.
Work on `CC(C)c1ccc(Nc2nccc(-c3cnn4ncccc34)n2)cc1` yielded an inhibition of 1.2%.
Work on `O=S(=O)(CCOCc1ccc(-c2ccc3ncnc(Nc4ccc(OCc5cccc(F)c5)c(Cl)c4)c3c2)o1)c1ccccc1` yielded an inhibition of 1.96%.
In the case of `O=C1Nc2ccccc2/C1=C/Nc1ccc2[nH]c(=O)[nH]c2c1`, the inhibition was 3.64%.
`CCCN1CCCC(c2ccc(Nc3nc(Nc4cc(F)ccc4C(N)=O)c4cc[nH]c4n3)c(OC)c2)C1` (stereo unspecified) showed an inhibition of 1.09%.
Work on `CN(C)c1cc2c(Nc3ccc4c(cnn4Cc4ccccc4)c3)ncnc2cn1` yielded an inhibition of 5.16%.
`CCS(=O)(=O)c1ccc(OC)c(Nc2nccc(N(C)c3ccc4c(C)n[nH]c4c3)n2)c1` gave an inhibition of 26.2%.
In the case of `CCn1c(-c2nonc2N)nc2c(C#CC(C)(C)O)nc(OCCNC)cc21`, the inhibition was 2.55%.
Work on `COc1cc(Nc2nccc(-c3cnn4ncccc34)n2)cc(OC)c1` yielded an inhibition of 2.75%.
